Test results from the supplement of paper PMC9262897, “Low-cost anti-mycobacterial drug discovery using engineered E. coli” (Nature Communications, 2022).
Where a name gives a salt, the structure may show the parent alone. ± gives the standard deviation of the averaged measurements.

What was measured:
Experiment in all cases: growth (OD600 after 10 h); higher = more growth (less inhibition)
[1] = tested on: E. coli TESEC Alr+ wild-type control; details: compound 0.1 mM; raw OD600 reference: median of DMSO wells 0.241, cell-free background 0.041
Experimental: (§1)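 TESEC Mtb Alr E. coli, or the Alr+ wild-type control, in 384-well plates with Prestwick library compounds at 0.1 mM and 1% DMSO, across arabinose induction levels of 1E3 to 1E7 nM. Growth is read as OD600 after 10 h at 37 °C in triplicate biological replicates.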

E. coli TESEC Mtb Alr [2] = details: compound 0.1 mM
Experimental: as §1

E. coli TESEC Mtb Asd = details: compound 0.1 mM
Experimental: (§2)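 TESEC E. coli strains in which the native enzyme is deleted and replaced by arabinose-inducible Mtb Asd, DapB, CysH or TrpD, each grown in its selective medium. Strains were screened against the Prestwick library at 0.1 mM and 1% DMSO in 384-well format at low and high arabinose induction. Growth is read as OD600 after 10 h in triplicate.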

E. coli TESEC Mtb DapB = details: compound 0.1 mM
Experimental: as §2

[3] = tested on: E. coli TESEC Alr+ wild-type control; details: compound 0.1 mM; raw OD600 reference: median of DMSO wells 0.49, cell-free background 0.052
Experimental: (§3)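 TESEC Mtb Alr E. coli (ΔaraC ΔtolC ΔentC Δalr ΔdadX, arabinose-inducible Mtb Alr) or the Alr+ wild-type control strain, grown in defined M9-fructose medium without D-alanine in 96-well plates with Prestwick library compounds at 0.1 mM and 1% DMSO. Low Alr induction is 0.1 µM arabinose and high induction is 10 mM arabinose.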

E. coli TESEC Mtb Alr [4] = details: compound 0.1 mM; remark: listed apart in the source
Experimental: as §3

[5] = arabinose 1000 nM, raw OD600 reference: median of DMSO wells 0.294, cell-free background 0.041
[6] = arabinose 10000 nM, raw OD600 reference: median of DMSO wells 0.264, cell-free background 0.041
[7] = arabinose 100000 nM, raw OD600 reference: median of DMSO wells 0.201, cell-free background 0.041
[8] = arabinose 1000000 nM, raw OD600 reference: median of DMSO wells 0.193, cell-free background 0.041
[9] = arabinose 10000000 nM, raw OD600 reference: median of DMSO wells 0.146, cell-free background 0.041
[10] = arabinose induction (level): High, raw OD600 reference: median of DMSO wells 0.331, cell-free background 0.041
[11] = arabinose induction (level): Low, raw OD600 reference: median of DMSO wells 0.417, cell-free background 0.041
[12] = arabinose induction (level): High, raw OD600 reference: median of DMSO wells […], cell-free background 0.041
[13] = arabinose induction (level): Low, raw OD600 reference: median of DMSO wells 0.227, cell-free background 0.041
[14] = arabinose 100 nM, raw OD600 reference: median of DMSO wells 0.413, cell-free background 0.052
[15] = arabinose 10000000 nM, raw OD600 reference: median of DMSO wells […], cell-free background 0.052

SMILES | growth [1] | growth (E. coli TESEC Mtb Alr [2]; [5]) | growth (E. coli TESEC Mtb Alr [2]; [6]) | growth (E. coli TESEC Mtb Alr [2]; [7]) | growth (E. coli TESEC Mtb Alr [2]; [8]) | growth (E. coli TESEC Mtb Alr [2]; [9]) | growth (E. coli TESEC Mtb Asd; [10]) | growth (E. coli TESEC Mtb Asd; [11]) | growth (E. coli TESEC Mtb DapB; [12]) | growth (E. coli TESEC Mtb DapB; [13]) | growth [3] | growth (E. coli TESEC Mtb Alr [4]; [14]) | growth (E. coli TESEC Mtb Alr [4]; [15])
CN(CCCCCCCCCCN(C)C(=O)Oc1cccc([N+](C)(C)C)c1)C(=O)Oc1cccc([N+](C)(C)C)c1 [Demecarium bromide] | 0.04127 ± 0.00031 | 0.0415 ± 0.00053 | 0.03993 ± 5.8e-05 | 0.0453 ± 0.0065 | 0.03943 ± 0.00023 | 0.0426 ± 0.0012 | 0.0473 ± 0.00079 | 0.047 ± 0.0013 | 0.0492 ± 0.00091 | 0.0493 ± 0.0005 | 0.051 ± 0.00093 | 0.0633 ± 0.0063 | 0.0536 ± 0.0014
C[C@@H]1NC(=O)NC1=O [Methylhydantoin-5-(L)] | 0.236 ± 0.0048 | 0.292 ± 0.012 | 0.274 ± 0.005 | 0.182 ± 0.017 | 0.186 ± 0.0047 | 0.1457 ± 0.0013 | 0.427 ± 0.024 | 0.44 ± 0.036 | 0.192 ± 0.013 | 0.245 ± 0.022 | 0.49 ± 0.056 | 0.411 ± 0.016 | 0.352 ± 0.014
CCc1ccc(CCOc2ccc(CC3SC(=O)NC3=O)cc2)nc1 (configuration not stated) [Pioglitazone] | 0.225 ± 0.0024 | 0.268 ± 0.012 | 0.267 ± 0.0054 | 0.176 ± 0.0064 | 0.164 ± 0.002 | 0.15 ± 0.0092 | 0.292 ± 0.045 | 0.334 ± 0.04 | 0.191 ± 0.0045 | 0.191 ± 0.011 | 0.577 ± 0.076 | 0.426 ± 0.018 | 0.358 ± 0.023
CN(C)C/C=C(/c1ccc(Br)cc1)c1cccnc1 [Zimelidine dihydrochloride monohydrate] | 0.2066 ± 0.0016 | 0.261 ± 0.0081 | 0.255 ± 0.028 | 0.192 ± 0.028 | 0.153 ± 0.0035 | 0.134 ± 0.0035 | 0.237 ± 0.037 | 0.413 ± 0.022 | 0.168 ± 0.0086 | 0.261 ± 0.12 | 0.445 ± 0.04 | 0.397 ± 0.01 | 0.303 ± 0.028
Nc1nc2ccc(OC(F)(F)F)cc2s1 [Riluzole hydrochloride] | 0.176 ± 0.007 | 0.188 ± 0.0051 | 0.255 ± 0.0058 | 0.212 ± 0.007 | 0.262 ± 0.016 | 0.194 ± 0.0031 | 0.388 ± 0.01 | 0.208 ± 0.02 | 0.241 ± 0.005 | 0.241 ± 0.0089 | 0.439 ± 0.011 | 0.415 ± 0.014 | 0.419 ± 0.0084
CN(C)C(=O)C(CCN1CCC(O)(c2ccc(Cl)cc2)CC1)(c1ccccc1)c1ccccc1 [Loperamide hydrochloride] | 0.0426 ± 0.00061 | 0.0401 ± 0.00042 | 0.0402 ± 0.00044 | 0.0412 ± 0.00047 | 0.0404 ± 0.0001 | 0.04237 ± 0.00015 | 0.0486 ± 0.00055 | 0.0487 ± 0.00055 | 0.0489 ± 0.00058 | 0.0571 ± 0.017 | 0.0784 ± 0.034 | 0.4189 ± 0.00099 | 0.0518 ± 0.00072
NC[C@@H]1O[C@H](O[C@H]2[C@@H](O)[C@H](O[C@@H]3[C@@H](O)[C@H](N)C[C@H](N)[C@H]3O[C@H]3O[C@H](CN)[C@@H](O)[C@H](O)[C@H]3N)O[C@@H]2CO)[C@H](N)[C@@H](O)[C@@H]1O [Neomycin sulfate] | 0.249 ± 0.0054 | 0.305 ± 0.009 | 0.287 ± 0.0035 | 0.219 ± 0.015 | 0.19 ± 0.005 | 0.163 ± 0.0028 | 0.271 ± 0.043 | 0.389 ± 0.021 | 0.187 ± 0.018 | 0.245 ± 0.041 | 0.453 ± 0.037 | 0.4232 ± 0.0036 | 0.343 ± 0.013
Fc1ccc([C@@H]2CCNC[C@H]2COc2ccc3c(c2)OCO3)cc1 [Paroxetine Hydrochloride] | 0.178 ± 0.0068 | 0.172 ± 0.01 | 0.2021 ± 0.0013 | 0.129 ± 0.0033 | 0.05573 ± 0.00035 | 0.0552 ± 0.0014 | 0.133 ± 0.0029 | 0.176 ± 0.0037 | 0.172 ± 0.027 | 0.178 ± 0.0082 | 0.444 ± 0.026 | 0.384 ± 0.0066 | 0.134 ± 0.073
Nc1nc(F)nc2c1ncn2[C@@H]1O[C@H](CO)[C@@H](O)[C@@H]1O [Fludarabine] | 0.207 ± 0.0038 | 0.216 ± 0.0082 | 0.241 ± 0.0025 | 0.168 ± 0.011 | 0.185 ± 0.0037 | 0.133 ± 0.0056 | 0.272 ± 0.031 | 0.222 ± 0.035 | 0.168 ± 0.014 | 0.194 ± 0.028 | 0.626 ± 0.044 | 0.411 ± 0.0067 | 0.31 ± 0.004
O=C(c1ccc(F)cc1)C1CCN(CCn2c(=O)[nH]c3ccccc3c2=O)CC1 [Ketanserin tartrate hydrate] | 0.183 ± 0.0037 | 0.251 ± 0.0083 | 0.27 ± 0.0047 | 0.221 ± 0.033 | 0.132 ± 0.0046 | 0.17 ± 0.0079 | 0.243 ± 0.075 | 0.393 ± 0.039 | 0.203 ± 0.02 | 0.251 ± 0.056 | 0.491 ± 0.043 | 0.407 ± 0.011 | 0.2801 ± 0.002
CCN1CCCC(OC(=O)C(c2ccccc2)c2ccccc2)C1 (configuration not stated) [Piperidolate hydrochloride] | 0.18 ± 0.0021 | 0.264 ± 0.0065 | 0.259 ± 0.012 | 0.161 ± 0.01 | 0.157 ± 0.0096 | 0.136 ± 0.0042 | 0.176 ± 0.025 | 0.428 ± 0.14 | 0.178 ± 0.018 | 0.182 ± 0.0083 | 0.555 ± 0.023 | 0.4174 ± 0.0019 | 0.329 ± 0.011
CC[C@]12CCCN3CCc4c(n(c5ccccc45)[C@@](O)(C(=O)OC)C1)[C@@H]32 [Vincamine] | 0.235 ± 0.0064 | 0.276 ± 0.0046 | 0.258 ± 0.0043 | 0.193 ± 0.023 | 0.173 ± 0.0043 | 0.138 ± 0.0023 | 0.375 ± 0.011 | 0.456 ± 0.006 | 0.191 ± 0.015 | 0.266 ± 0.071 | 0.503 ± 0.059 | 0.422 ± 0.011 | 0.322 ± 0.011
CCC(C)(C)C(=O)O[C@H]1C[C@@H](C)C=C2C=C[C@H](C)[C@H](CC[C@@H]3C[C@@H](O)CC(=O)O3)[C@H]21 [Simvastatin] | 0.198 ± 0.017 | 0.201 ± 0.015 | 0.161 ± 0.0024 | 0.113 ± 0.0033 | 0.053 ± 0.0021 | 0.0742 ± 0.004 | 0.0906 ± 0.015 | 0.197 ± 0.023 | 0.161 ± 0.021 | 0.175 ± 0.0069 | 0.311 ± 0.016 | 0.392 ± 0.014 | 0.0705 ± 0.023
CCC(=O)O[C@]1(C(=O)SCF)[C@H](C)C[C@H]2[C@@H]3C[C@H](F)C4=CC(=O)C=C[C@]4(C)[C@@]3(F)[C@@H](O)C[C@@]21C [Fluticasone propionate] | 0.233 ± 0.0036 | 0.29 ± 0.013 | 0.274 ± 0.021 | 0.21 ± 0.012 | 0.201 ± 0.013 | 0.149 ± 0.0044 | 0.258 ± 0.058 | 0.36 ± 0.046 | 0.199 ± 0.015 | 0.239 ± 0.04 | 0.576 ± 0.026 | 0.453 ± 0.01 | 0.381 ± 0.034
